Results reported in PubChem BioAssay (Tox21).
Several values for one entry are separate records, joined by “and”; a condition that tells them apart may be missing. Equal entries are not always repeated. Records with an inconclusive call do not appear. Activity calls are given as the source filed them. Calls follow the shape of the full dose curve.

Legend:
[1] = target: Acetylcholinesterase (Homo sapiens) (UniProt P22303); assay: Acetylcholinesterase (AChE) small molecule antagonists: colormetric cell-based qHTS assay (AID 1347395); also: nearly all actives have a fitted effect of over 30% in size; also: potency is read from the fitted curve at half-maximal effect
How it was run: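 Quantitative HTS in attached SH-SY5Y cells: 30 min compound exposure, then 90 min with acetylthiocholine and DTNB at 37 C; colour from thiocholine reports AChE activity.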

[2] = target: Acetylcholinesterase (Homo sapiens) (UniProt P22303); assay: Acetylcholinesterase (AChE) small molecule antagonists: enzyme-based qHTS assay (AID 1347397); details: Potency: AChE enzyme activity inhibition; outcome: AChE enzyme activity inhibition; also: nearly all actives have a fitted effect of over 55% in size; also: potency is read from the fitted curve at half-maximal effect
How it was run: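 Enzyme inhibition was scored from DTNB-detected thiocholine formed by recombinant human AChE acting on acetylthiocholine. The 30 min compound preincubation and 10 min substrate reaction were both run at room temperature, with DMSO as vehicle control.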

[3] = target: Acetylcholinesterase (Homo sapiens) (UniProt P22303); assay: Acetylcholinesterase (AChE) small molecule antagonists: fluorescence cell-based qHTS assay (AID 1347398); details: Potency: AChE activity; outcome: AChE activity; also: nearly all actives have a fitted effect of over 50% in size; also: potency is read from the fitted curve at half-maximal effect
How it was run: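 Endogenous acetylcholinesterase of SH-SY5Y neuroblastoma cells is measured in situ. After overnight attachment and 30 min compound exposure, cells receive acetylthiocholine and Thiolite Green; fluorescence is read after 40 min at room temperature.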

[4] = target: Acetylcholinesterase (Homo sapiens) (UniProt P22303); assay: Acetylcholinesterase (AChE) small molecule antagonists: enzyme-based qHTS assay with human liver microsomes (AID 1347399); details: Potency: qHTS inhibition; outcome: qHTS inhibition; also: nearly all actives have a fitted effect of over 60% in size
How it was run: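 Recombinant human AChE (50 mU/mL in the enzyme mix) and human liver microsomes (0.25 mg/mL final) were preincubated with compound and NADPH (0.25 mg/mL final) for 30 min at 37 C. Acetylthiocholine/DTNB was then added; thiocholine was read colorimetrically after 10 min at room temperature.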

Measured: Potency

Sequence of Acetylcholinesterase (Homo sapiens) (P22303 whole entry, looked up): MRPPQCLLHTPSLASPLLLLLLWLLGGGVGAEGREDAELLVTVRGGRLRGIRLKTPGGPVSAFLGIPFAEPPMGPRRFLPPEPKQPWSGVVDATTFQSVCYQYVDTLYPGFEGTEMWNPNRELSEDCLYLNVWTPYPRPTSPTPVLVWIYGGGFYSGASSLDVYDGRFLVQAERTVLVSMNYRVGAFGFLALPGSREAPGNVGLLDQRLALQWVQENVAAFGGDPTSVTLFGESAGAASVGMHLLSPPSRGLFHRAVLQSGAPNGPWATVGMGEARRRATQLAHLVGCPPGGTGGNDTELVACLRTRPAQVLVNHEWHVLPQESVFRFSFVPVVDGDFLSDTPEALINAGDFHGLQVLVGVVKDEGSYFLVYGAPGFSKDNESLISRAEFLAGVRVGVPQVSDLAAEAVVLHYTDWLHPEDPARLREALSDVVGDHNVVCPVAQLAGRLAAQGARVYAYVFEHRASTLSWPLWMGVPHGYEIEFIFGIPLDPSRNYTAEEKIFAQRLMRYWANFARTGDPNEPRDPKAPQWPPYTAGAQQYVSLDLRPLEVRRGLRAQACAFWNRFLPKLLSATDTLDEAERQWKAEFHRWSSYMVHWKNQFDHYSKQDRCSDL

COc1ccc(S(=O)(=O)N2C(=O)[C@@](c3ccccc3OC)(N3C[C@H](O)C[C@H]3C(=O)N(C)C)c3cc(Cl)ccc32)c(OC)c1
inactive: all assays above

C[C@]12CCC(=O)C=C1C=C[C@@H]1[C@@H]2CC[C@@]2(C)[C@H]1CC[C@@]21CCC(=O)O1
inactive: all assays above

O=C1CCCc2ccccc21
inactive: all assays above

OC/C=C/c1ccccc1
inactive: all assays above

NC(=O)Cn1c(=O)cc(CCN2CCN(c3nccc4sccc34)CC2)c2ccc(F)cc21
inactive: [2] | [4]
active: [1] 35.6 µM | [3] 35.6 µM

Clc1cccc(Cl)n1
inactive: all assays above

CC(=O)c1c(C)c([N+](=O)[O-])c(C(C)(C)C)c([N+](=O)[O-])c1C
active: [1] 79.6 µM
inactive: all other assays above

CC(C(=O)O)c1cccc(Oc2ccccc2)c1 (stereo not given)
inactive: all assays above

CCCCC/C=C/CC(=O)OC
inactive: all assays above

C/C=C(\C)C=O
inactive: all assays above

CC(CC(C#N)(c1ccccc1)C(C)C)N(C)C (stereo not given)
inactive: all assays above

Cc1ccc(NC(=O)N(C)C)cc1NC(=O)N(C)C
inactive: all assays above

OCCCc1ccccc1
inactive: all assays above

CCN(CC#N)c1cccc(C)c1
inactive: all assays above

CCCCOCCO
inactive: all assays above

CCc1cc(Cl)c(OC)c(C(=O)NC[C@@H]2CCCN2CC)c1O
inactive: all assays above

C#Cc1ccc(-c2ccccc2F)cc1
inactive: all assays above

CCCc1nn(C)c2c(=O)[nH]c(-c3cc(S(=O)(=O)N4CCN(C)CC4)ccc3OCC)nc12
inactive: all assays above

CSc1c(Cl)c(Cl)c(Cl)c(Cl)c1Cl
inactive: all assays above

CNC(=O)CN(CCN(CCN(CC(=O)[O-])CC(=O)NC)CC(=O)[O-])CC(=O)[O-].O.[Gd+3]
inactive: all assays above

O=c1[nH]c2cc(C(F)(F)F)c(N3CCOCC3)cc2n(CP(=O)(O)O)c1=O
inactive: all assays above

CCCCCCCCOS(=O)(=O)O
inactive: all assays above

O=C(CCCCCCCCC#CI)Oc1ccccc1
inactive: all assays above

O=[N+]([O-])c1cccc(Cl)c1
inactive: all assays above

CC(=O)/C=C/C1C(C)=CCCC1(C)C (stereo not given)
inactive: all assays above

OCCOCCOCCO
inactive: all assays above

O=C(O)c1cccc(C(=O)O)n1
inactive: all assays above

CNC[C@H](O)[C@@H](O)[C@H](O)[C@H](O)CO
inactive: all assays above

CC(C)(C)OC=O
inactive: all assays above

O=S(=O)(O)c1ccc(Cl)cc1
inactive: all assays above

O=C(O)c1ccc(OCCCOc2ccc(C(=O)O)cc2)cc1
inactive: all assays above

C=CCCCCCCCC
inactive: all assays above

CC(=O)CC(=O)Nc1ccc(S(=O)(=O)O)cc1
inactive: all assays above

C1COCCN1
inactive: all assays above

Clc1ccc2cc3ccccc3cc2c1
inactive: all assays above

CC(=O)OCC(=O)[C@@]12N=C(C)O[C@@H]1C[C@H]1[C@@H]3CCC4=CC(=O)C=C[C@]4(C)[C@H]3[C@@H](O)C[C@@]12C
inactive: all assays above

c1ccc(CNc2ncnc3c2ncn3C2CCCCO2)cc1 (stereo not given)
inactive: all assays above

CCCCCC(=O)O[C@]1(C(C)=O)CC[C@H]2[C@@H]3CCC4=CC(=O)CC[C@]4(C)[C@H]3CC[C@@]21C
inactive: all assays above

C[C@@H](O[C@H]1OCCN(Cc2n[nH]c(=O)[nH]2)[C@H]1c1ccc(F)cc1)c1cc(C(F)(F)F)cc(C(F)(F)F)c1
inactive: all assays above

O=C(O[C@@H]1Cc2c(O)cc(O)cc2O[C@@H]1c1cc(O)c(O)c(O)c1)c1cc(O)c(O)c(O)c1
inactive: all assays above

CCC(C)n1ncn(-c2ccc(N3CCN(c4ccc(OC[C@H]5CO[C@](Cn6cncn6)(c6ccc(Cl)cc6Cl)O5)cc4)CC3)cc2)c1=O (stereo not given in full)
inactive: all assays above

C=CCOCC(CO)(COCC=C)COCC=C
inactive: all assays above

COC(=O)CCCCC(=O)OC
inactive: all assays above

OCCN(CCO)c1cccc(Cl)c1
inactive: all assays above

C[C@H]1O[C@H](O[C@H]2[C@H](O)[C@@H](O)[C@@H](O[C@H]3[C@H](O)[C@@H](O)[C@H](O)O[C@@H]3CO)O[C@@H]2CO)[C@H](O)[C@@H](O)[C@@H]1N[C@H]1C=C(CO)[C@@H](O)[C@H](O)[C@H]1O
inactive: all assays above

Cc1cc(N)no1
inactive: all assays above

CC(C)(Oc1ccc(Cl)cc1)C(=O)O
inactive: all assays above

Cc1ccc(S(=O)(=O)NC(=O)NN2CC3CCCC3C2)cc1 (stereo not given)
inactive: all assays above

c1cnc(N2CCN(Cc3ccc4c(c3)OCO4)CC2)nc1
inactive: all assays above

OCCN1CCNCC1
inactive: all assays above

CCCCOC(=O)C(C)OC(=O)CCC (stereo not given)
inactive: all assays above

COC(=O)[C@H]1[C@H]2C[C@@H]3c4[nH]c5cc(OC)ccc5c4CCN3C[C@H]2C[C@@H](OC(=O)/C=C/c2ccc(O)c(OC)c2)[C@@H]1OC
inactive: all assays above

O[C@@H](COc1cccc2ncccc12)CN1CCN(C2c3ccccc3[C@@H]3[C@H](c4ccccc42)C3(F)F)CC1 (stereo not given in full)
inactive: all assays above

CCCCC(=O)O[C@]1(C(=O)CO)[C@@H](C)C[C@H]2[C@@H]3CCC4=CC(=O)C=C[C@]4(C)[C@@]3(F)[C@@H](O)C[C@@]21C
inactive: all assays above

Nc1nc2ccccc2[nH]1
inactive: all assays above

Cc1nc2c([nH]1)c(=O)n(C)c(=O)n2Cc1ccco1
inactive: all assays above

O=C(NCCN1CCOCC1)c1ccc(Cl)cc1
inactive: all assays above

CN(N=O)C(=O)N[C@@H]1[C@@H](O)[C@H](O)[C@@H](CO)O[C@@H]1O
inactive: all assays above

S=C(NC1CCCCC1)NC1CCCCC1
inactive: all assays above

CN1CC(=O)N/C1=N/C(=O)Nc1cccc(Cl)c1
inactive: all assays above

CCCCCCOc1cc(C)c(O)c(C)c1C
inactive: all assays above

CCCNC(C)C(=O)Nc1ccccc1C (stereo not given)
inactive: all assays above

C/C=C/C(=O)O
inactive: all assays above

N=C(N)N
inactive: all assays above

O=NN(CCCl)C(=O)NC1CCCCC1
inactive: all assays above

CC1(C)[C@@H]2CC[C@@]1(C)[C@H](O)C2
inactive: all assays above

OC/C(Br)=C(\Br)CO
inactive: all assays above

CC(C)c1cccc(C(C)C)c1
inactive: all assays above

O=C[C@@H](O)[C@H](O)[C@H](O)CO
inactive: all assays above

O=C(O)c1cc(-c2ccccc2)nc2ccccc12
inactive: all assays above

CCO[Si](OCC)(OCC)c1ccccc1
inactive: all assays above

O=C(O)CSCC(=O)NC1CCSC1=O (stereo not given)
inactive: all assays above

CCCCN1C(=O)c2ccccc2C1=O
inactive: all assays above

O=C(O)c1ccccc1OP(=O)(O)O
inactive: all assays above

CCC(C)(C)c1cc(O)c(C(C)(C)CC)cc1O
inactive: all assays above

NCCOCCOCCN
inactive: all assays above

O=C1NCCN1CCO
inactive: all assays above

OCc1ccccc1O
inactive: all assays above

O=C(/C=C/c1ccccc1)OCc1ccccc1
inactive: all assays above

CCCCCCOCCO
inactive: all assays above

C=C[Si](OC(=C)C)(OC(=C)C)OC(=C)C
inactive: all assays above

C=C(C)C1CCC(C)CC1O (stereo not given)
inactive: all assays above

CCN(CCC#N)c1ccccc1
inactive: all assays above

CCCCC(CC)COC(=O)CCCCCCCCC(=O)OCC(CC)CCCC (stereo not given)
inactive: all assays above

CC(C)(C)C(=O)OCOP(=O)(COCCn1cnc2c(N)ncnc21)OCOC(=O)C(C)(C)C
active: [1] 30.9 µM | [2] 38.9 µM | [3] 13.8 µM
inactive: [4]

O=C(O)c1cc2ccccc2nc1C(=O)O
inactive: all assays above

CCN(CC)c1ccc(C(=C2C=CC(=[N+](CC)CC)C=C2)c2ccc(S(=O)(=O)O)cc2S(=O)(=O)[O-])cc1
inactive: all assays above

Cc1cc2c(s1)Nc1ccccc1N=C2N1CCN(C)CC1
inactive: all assays above

COc1cccc(OC)c1O
inactive: all assays above

CC=C(Cl)Cl
inactive: all assays above

N=C(N)c1ccc(OCCCCCOc2ccc(C(=N)N)cc2)cc1
inactive: [4]
active: [1] 35.4 µM and 30.3 µM and 17.4 µM | [2] 53.9 µM | [3] 22.4 µM and 27 µM

O=C(O)CCC(=O)c1ccc(-c2ccccc2)cc1
inactive: all assays above

C[Si]1(C)N[Si](C)(C)N[Si](C)(C)N1
inactive: all assays above

C1COCO1
inactive: all assays above

Cc1ccc(C)c(OCCCC(C)(C)C(=O)O)c1
inactive: all assays above

CC(C)n1nc(-c2cc3cc(O)ccc3[nH]2)c2c(N)ncnc21
inactive: all assays above

Cc1nc2sccn2c(=O)c1CCN1CCC(=C(c2ccc(F)cc2)c2ccc(F)cc2)CC1
inactive: [4]
active: [1] 30.9 µM | [2] 38.9 µM | [3] 15.5 µM

CC(=O)Nc1ccc(S(=O)(=O)Nc2ccc([N+](=O)[O-])cc2)cc1
inactive: all assays above

CCCCC(=O)O
inactive: all assays above

CCC[Si](OC)(OC)OC
inactive: all assays above

CN1CCN(N)CC1
inactive: all assays above

CCCC(=O)OCCC(C)CCC=C(C)C (stereo not given)
inactive: all assays above

CC(C)(C(=O)c1cccnc1)c1cccnc1
inactive: all assays above

CCC(=O)O[C@]1(C(=O)CCl)[C@@H](C)C[C@H]2[C@@H]3CCC4=CC(=O)C=C[C@]4(C)[C@@]3(F)[C@@H](O)C[C@@]21C
inactive: all assays above

O=C(O[C@@H](C(=O)O)[C@@H](OC(=O)c1ccccc1)C(=O)O)c1ccccc1
inactive: all assays above

CN1CCCN(C(c2ccccc2)c2ccc(Cl)cc2)CC1 (stereo not given)
inactive: all assays above

Nc1nc(N)c2nc(CNc3ccc(C(=O)N[C@@H](CCC(=O)O)C(=O)O)cc3)cnc2n1
inactive: all assays above

CCc1ccc2c(c1)C(=O)c1ccccc1C2=O
inactive: all assays above

CC(C)CCCCCCc1ccc(O)cc1
inactive: all assays above

NC(=O)Nc1nc2ccccc2[nH]1
inactive: all assays above

COCC(C)O (stereo not given)
inactive: all assays above

CC(=O)OCC(=O)[C@H]1CC[C@H]2[C@@H]3CCC4=CC(=O)CC[C@]4(C)[C@H]3CC[C@]12C
inactive: all assays above

O=C(c1cc(O)c(O)c(O)c1)c1ccc(O)c(O)c1O
inactive: all assays above

Cc1occc(=O)c1O
inactive: all assays above

C=CC(=O)NC(C)C
inactive: all assays above

CC1(C)Oc2ccc(C#N)cc2[C@@H](N2CCCC2=O)[C@@H]1O
inactive: all assays above

O=C(O)CCc1ccccc1
inactive: all assays above

COC1=C(OC)C(=O)C(CCCCCCCCCCO)=C(C)C1=O
inactive: all assays above

CC1(C)S[C@@H]2[C@H](NC(=O)C(C(=O)O)c3ccccc3)C(=O)N2[C@H]1C(=O)O (stereo not given in full)
inactive: all assays above

C=Cc1ccccc1C=C
inactive: all assays above
